Drawing on PubChem BioAssay (EPA / NIEHS), this text covers outcome and AC50 for seven molecules.

Inconclusive results are not listed. The source made the active and inactive calls. The calls were made as follows, unless noted: active = hit-call score of the fitted dose curve at least 0.9, where 1 is the maximum; inactive = score below 0.9.

Assay [1] deals with Bile acid receptor (Homo sapiens) (UniProt Q96RI1). As to the kind of experiment: ATG_FXR_TRANS: Attagene TRANS-FACTORIAL HepG2 Assay for Farnesoid X Receptor (FXR) (AID 2282979; active = hit-call score of the fitted dose curve at least 0.9, where 1 is the maximum;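 also: hits raise reporter mRNA above DMSO so AC50 marks FXR activation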). The following applies: HepG2 Attagene TRANS FXR-GAL4 reporter transcription. Summed up:
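Transient transfection of HepG2 with multiplexed GAL4-UAS reporter units; exogenous FXR-GAL4 chimera. Dose 24 h → TriZol RNA → oligo(dT) RT → PCR, 6-FAM primer extension, HpaI cut → CE. Gain vs DMSO.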

For assay [2], the target named is Oxysterols receptor LXR-alpha (Homo sapiens) (UniProt Q13133). The assay can be described thus: ATG_LXRa_TRANS: Attagene TRANS-FACTORIAL HepG2 Assay for human Liver X Receptor alpha (LXRa) (AID 2282980; active = hit-call score of the fitted dose curve at least 0.9, where 1 is the maximum). The following applies: HepG2 Attagene TRANS reporter, LXRa transactivation. Summed up:
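Transfect HepG2 with GAL4-UAS multiplex reporter constructs (TRANS format, chimeric receptor-GAL4); treat 24 h; extract RNA, reverse-transcribe, PCR-amplify, FAM-label, HpaI-digest; resolve fragments by capillary electrophoresis. Upward response vs DMSO.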

Assay [3] deals with Oxysterols receptor LXR-beta (Homo sapiens) (UniProt P55055). The assay can be described thus: ATG_LXRb_TRANS: Attagene TRANS-FACTORIAL HepG2 Assay for human Liver X Receptor beta (LXRb) (AID 2282981; active = hit-call score of the fitted dose curve at least 0.9, where 1 is the maximum). The conditions noted are these: HepG2 Attagene TRANS GAL4-LXRb reporter, mRNA. Summed up:
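Readout: fluorescent reporter mRNA fragments resolved by capillary electrophoresis after RT-PCR. System: transiently transfected human HepG2, exogenous LXRb-Gal4 chimera driving GAL4-UAS reporter, 24 h dosing. Activity fitted upward against DMSO baseline.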

Assay [4] is described as follows: ATG_M_06_TRANS: Attagene TRANS-FACTORIAL HepG2 Assay for M06 Transcription Factor (Internal Marker) (AID 2282983; active = hit-call score of the fitted dose curve at least 0.9, where 1 is the maximum;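 also: reporter transcript level by RT-PCR then capillary electrophoresis fluorescence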). The conditions noted are these: HepG2 Attagene TRANS M06 internal marker reporter. Summed up: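 Background control endpoint: reporter mRNA from transiently transfected HepG2 after 24 h dosing, detected by RT-PCR with capillary electrophoresis fluorescence. Analysed for gain versus DMSO.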

Assay [5] in a line: ATG_M_32_TRANS: Attagene TRANS-FACTORIAL HepG2 Assay for M32 Transcription Factor (Internal Marker) (AID 2282984; active = hit-call score of the fitted dose curve at least 0.9, where 1 is the maximum;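 also: transcript level of a background control reporter unit measured by RT-PCR and capillary electrophoresis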). The following applies: HepG2 Attagene TRANS M32 internal marker reporter. Summed up: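 Read-out: fluorescent reporter cDNA fragments resolved by capillary electrophoresis after RT-PCR of total RNA. Transfected HepG2 cells were exposed to chemical for 24 h. Activity scored in the positive direction relative to DMSO.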

Assay [6] addresses Nuclear receptor subfamily 4 group A member 2 (Homo sapiens) (UniProt P43354). As to the kind of experiment: ATG_NURR1_TRANS: Attagene TRANS-FACTORIAL HepG2 Assay for human Nuclear Receptor Related Protein 1 (NURR1) (AID 2282985; active = hit-call score of the fitted dose curve at least 0.9, where 1 is the maximum). The conditions noted are these: HepG2 Attagene TRANS reporter, mRNA readout. Summed up:
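Read-out: reporter mRNA induction by RT-PCR plus capillary electrophoresis with fluorescence detection, after 24 h dosing of transfected HepG2 cells. Exogenous NR-Gal4 chimera activity drives GAL4-UAS reporter; activity fitted upward versus DMSO.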

Assay [7] addresses Transcriptional activator Myb (Homo sapiens) (UniProt P10242). The assay can be described thus: ATG_Myb_CIS: Attagene CIS-FACTORIAL HepG2 Assay for human Myeloblastosis (Myb) Proto-Oncogene Transcription Factor (AID 2282986). The following applies: HepG2 Attagene CIS-FACTORIAL Myb reporter transcription; actives raise or lower the signal. Summed up: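 Using HepG2 liver cells bearing transiently transfected cis-promoter reporter constructs, the assay measures induction or loss of reporter mRNA after 24 hours of dosing. Detection used fluorescently labeled RT-PCR products separated by capillary electrophoresis.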

Assay [8] addresses Nuclear respiratory factor 1 (Homo sapiens) (UniProt Q16656). As to the kind of experiment: ATG_NRF1_CIS: Attagene CIS-FACTORIAL HepG2 Assay for human Nuclear Respiratory Factor 1 (NRF1) Orphan Gene (AID 2282987). The conditions noted are these: HepG2 NRF1 cis-element reporter, Attagene multiplex; actives raise or lower the signal. Summed up:
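Reporter mRNA induction or loss in HepG2 cells after 24 h dosing; cis-regulated reporter constructs report endogenous transcription-factor activity. Quantified by RT-PCR/capillary electrophoresis fluorescence, DMSO-referenced.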

Assay [9] in a line: ATG_NFI_CIS: Attagene CIS-FACTORIAL HepG2 Assay for human Nuclear Factor I (NFI) (AID 2282989). The following applies: HepG2 cis-regulatory reporter, NFI response element transcription; actives raise or lower the signal. Summed up: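 Cells: human liver HepG2, transiently transfected with promoter-regulated reporter transcription units. Exposure 24 h. Detection: fluorescent RT-PCR products separated by capillary electrophoresis, normalised to DMSO negative control.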

Assay [10] deals with Myc proto-oncogene protein (Homo sapiens) (UniProt P01106). As to the kind of experiment: ATG_Myc_CIS: Attagene CIS-FACTORIAL HepG2 Assay for human Myelocytomatosis (Myc) Proto-Oncogene Transcription Factor (AID 2282990). The following applies: HepG2, Attagene cis-reporter transcription factor activity; actives raise or lower the signal. Summed up:
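Read-out: fluorescent reporter mRNA fragments resolved by capillary electrophoresis after RT-PCR. Human HepG2 liver cells carried transfected cis-element reporter units and were dosed for 24 h. Gain or loss of signal fitted relative to DMSO baseline.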

A short description of assay [11]: ATG_NF_kB_CIS: Attagene CIS-FACTORIAL HepG2 Assay for human Nuclear Factor Kappa B (NF-kB) (AID 2282991). The conditions noted are these: HepG2 Attagene cis-factorial NF-kB reporter mRNA; actives raise or lower the signal. Summed up: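 DMSO served as negative control and baseline for bidirectional curve fitting. Transiently transfected HepG2 cells were dosed for 24 h, then reporter transcripts were measured by RT-PCR with capillary electrophoresis detection.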

Assay [12] in a line: ATG_NRF2_ARE_CIS: Attagene CIS-FACTORIAL HepG2 Assay for human Nuclear Factor Erythroid 2 Related Factor 2 (NFR2) response to Antioxidant Response Elements (ARE) (AID 2282992).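 As to AC50: reporter mRNA level measured by RT-PCR and capillary electrophoresis fluorescence.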 The conditions noted are these: HepG2 Attagene ARE/NRF2 reporter, transcription factor activity; actives raise or lower the signal. Summed up: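 Fluorescence intensity of reporter-specific cDNA fragments, separated by capillary electrophoresis, reflects mRNA induction in transfected HepG2 cells at 24 h. Activity is fitted bidirectionally, DMSO serving as baseline.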

Assay [13] can be described thus: ATG_Oct_MLP_CIS: Attagene CIS-FACTORIAL HepG2 Assay for human Octamer-Binding Transcription Factor (Oct) (AID 2282993). The conditions noted are these: HepG2 Attagene cis-factorial Oct reporter, mRNA; actives raise or lower the signal. Summed up:
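HepG2, transient MRTU transfection, cis promoter elements; 24 h dosing; RT-PCR/CE fluorescence read-out of reporter mRNA; fit both directions vs DMSO.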

The target of assay [14] is Cellular tumor antigen p53 (Homo sapiens) (UniProt P04637). The assay can be described thus: ATG_p53_CIS: Attagene CIS-FACTORIAL HepG2 Assay for human p53 Transcription Factor (AID 2282994). The conditions noted are these: HepG2 p53 cis-element reporter, Attagene mRNA; actives raise or lower the signal. Summed up:
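Transiently transfected HepG2 (multiple cis reporter transcription units); exposure 24 h; reporter RNA via RT-PCR, 6-FAM extension, 2 h HpaI digest at 37 C, CE detection; DMSO baseline.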

A short description of assay [15]: BSK_3C_TissueFactor: BioMAP Diversity Plus: 3C Assay for Tissue Factor Biomarker Activity (AID 2282997). The conditions noted are these: BioMAP 3C HUVEC, tissue factor biomarker readout; actives raise or lower the signal. Summed up: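 After a 24 h chemical exposure of primary human umbilical vein endothelial cells, Tissue Factor levels were quantified by ELISA.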

Assay [16] can be described thus: BSK_3C_uPAR: BioMAP Diversity Plus: 3C Assay for Urokinase-type plasminogen activator receptor (uPAR) Biomarker Activity (AID 2282998). The following applies: BioMAP 3C HUVEC, uPAR biomarker ELISA; actives raise or lower the signal. Summed up: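 A multiplexed primary-cell system built on human umbilical vein endothelium was used, with chemical present for 24 h before reading. Cell-surface uPAR was detected by ELISA; signal change in either direction counted against DMSO.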
On the technique in general: ELISA stands for enzyme-linked immunosorbent assay.

The nature of assay [17]: BSK_3C_VCAM1: BioMAP Diversity Plus: 3C Assay for Vascular cell adhesion molecule 1 (VCAM1) Biomarker Activity (AID 2282999). The following applies: BioMAP 3C HUVEC, VCAM1 ELISA, cytokine-stimulated; actives raise or lower the signal. Summed up: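 HUVEC primary cells, 24 h compound exposure; VCAM-1 by ELISA; gain/loss of signal fitted bidirectionally vs DMSO baseline.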

Assay [18] addresses Estrogen-related receptor gamma (Homo sapiens) (UniProt P62508). As to the kind of experiment: ATG_ERRg_TRANS: Attagene TRANS-FACTORIAL HepG2 Assay for human Estrogen-Related Receptor gamma (ERRg) (AID 2282977; active = hit-call score of the fitted dose curve at least 0.9, where 1 is the maximum;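 also: hits increase reporter signal over DMSO so potencies reflect activators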). The conditions noted are these: HepG2 Attagene TRANS reporter, ERRg transactivation. Summed up: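 Readout: fluorescent reporter-mRNA fragments resolved by capillary electrophoresis after RT-PCR and HpaI cut. Cells: transiently transfected HepG2 carrying GAL4-UAS reporters driven by exogenous NR-Gal4 chimeras, dosed 24 h. Activity fitted upward relative to DMSO baseline.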

Assay [19] addresses Hepatocyte nuclear factor 4-alpha (Homo sapiens) (UniProt P41235). As to the kind of experiment: ATG_HNF4a_TRANS: Attagene TRANS-FACTORIAL HepG2 Assay for human Hepatocyte Nuclear Factor 4 alpha (HNF4a) (AID 2282982; active = hit-call score of the fitted dose curve at least 0.9, where 1 is the maximum). The following applies: HepG2 HNF4a transactivation reporter, mRNA readout. Summed up: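 Transient MRTU transfection of HepG2, 24 h dosing. Readout: reporter mRNA via RT-PCR + capillary electrophoresis, fluorescence; activity fit upward relative to DMSO control.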

The nature of assay [20]: BSK_4H_Eotaxin3: BioMAP Diversity Plus: 4H Assay for Eotaxin 3 Biomarker Activity (AID 2283000).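 Also: CCL26 protein level quantified by ELISA in parallel with SRB cytotoxicity check.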 The conditions noted are these: primary human endothelial cells (HUVEC); actives raise or lower the signal. Summed up: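 Chemicals were added to human umbilical vein endothelium cultures, and Eotaxin-3 was quantified by ELISA at 24 h. Values were derived by bidirectional fitting with DMSO serving as negative control and activity baseline.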

Chain of Transcriptional activator Myb (Homo sapiens) (P10242 whole entry, looked up): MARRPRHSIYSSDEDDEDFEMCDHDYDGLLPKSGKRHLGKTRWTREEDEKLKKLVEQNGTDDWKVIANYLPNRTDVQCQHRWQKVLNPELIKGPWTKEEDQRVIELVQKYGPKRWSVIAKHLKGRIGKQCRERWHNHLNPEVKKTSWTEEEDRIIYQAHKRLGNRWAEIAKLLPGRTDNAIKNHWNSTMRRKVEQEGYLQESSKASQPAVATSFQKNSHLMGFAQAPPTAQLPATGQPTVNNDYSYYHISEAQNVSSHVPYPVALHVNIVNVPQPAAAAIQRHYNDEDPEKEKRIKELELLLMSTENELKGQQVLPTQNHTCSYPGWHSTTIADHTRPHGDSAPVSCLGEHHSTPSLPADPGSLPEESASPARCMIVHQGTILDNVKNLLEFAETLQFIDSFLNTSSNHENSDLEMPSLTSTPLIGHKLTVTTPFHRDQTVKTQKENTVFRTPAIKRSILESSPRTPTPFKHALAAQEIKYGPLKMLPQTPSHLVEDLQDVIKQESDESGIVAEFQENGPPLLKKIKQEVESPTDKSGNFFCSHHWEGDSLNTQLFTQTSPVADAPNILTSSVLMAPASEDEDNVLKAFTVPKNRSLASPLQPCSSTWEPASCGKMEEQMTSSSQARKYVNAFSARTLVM
Chain of Myc proto-oncogene protein (Homo sapiens) (P01106 whole entry, looked up, the tested form may be a part): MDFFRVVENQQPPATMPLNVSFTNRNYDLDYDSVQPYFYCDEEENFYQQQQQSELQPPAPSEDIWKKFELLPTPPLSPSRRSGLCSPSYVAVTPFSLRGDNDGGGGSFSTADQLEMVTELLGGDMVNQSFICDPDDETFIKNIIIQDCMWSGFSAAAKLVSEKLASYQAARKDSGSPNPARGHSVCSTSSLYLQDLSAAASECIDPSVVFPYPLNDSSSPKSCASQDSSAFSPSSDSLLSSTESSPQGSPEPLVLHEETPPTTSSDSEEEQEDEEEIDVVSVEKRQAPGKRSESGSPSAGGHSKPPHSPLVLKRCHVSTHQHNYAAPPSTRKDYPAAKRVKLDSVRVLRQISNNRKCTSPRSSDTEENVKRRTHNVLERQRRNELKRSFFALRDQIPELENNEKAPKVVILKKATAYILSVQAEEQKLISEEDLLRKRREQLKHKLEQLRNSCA
Chain of Oxysterols receptor LXR-alpha (Homo sapiens) (Q13133 whole entry, looked up, the tested form may be a part): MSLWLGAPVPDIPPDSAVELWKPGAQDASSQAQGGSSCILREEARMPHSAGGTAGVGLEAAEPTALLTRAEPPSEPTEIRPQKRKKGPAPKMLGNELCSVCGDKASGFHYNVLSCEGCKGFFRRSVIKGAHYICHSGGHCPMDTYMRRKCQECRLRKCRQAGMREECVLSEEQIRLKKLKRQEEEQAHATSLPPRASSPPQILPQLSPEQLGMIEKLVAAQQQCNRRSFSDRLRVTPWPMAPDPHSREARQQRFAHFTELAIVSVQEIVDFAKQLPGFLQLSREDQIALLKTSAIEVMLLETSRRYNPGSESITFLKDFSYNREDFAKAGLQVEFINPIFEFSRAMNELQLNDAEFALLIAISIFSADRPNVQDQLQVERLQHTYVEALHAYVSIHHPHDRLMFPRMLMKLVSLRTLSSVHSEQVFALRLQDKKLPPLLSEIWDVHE
Chain of Bile acid receptor (Homo sapiens) (Q96RI1 whole entry, looked up, the tested form may be a part): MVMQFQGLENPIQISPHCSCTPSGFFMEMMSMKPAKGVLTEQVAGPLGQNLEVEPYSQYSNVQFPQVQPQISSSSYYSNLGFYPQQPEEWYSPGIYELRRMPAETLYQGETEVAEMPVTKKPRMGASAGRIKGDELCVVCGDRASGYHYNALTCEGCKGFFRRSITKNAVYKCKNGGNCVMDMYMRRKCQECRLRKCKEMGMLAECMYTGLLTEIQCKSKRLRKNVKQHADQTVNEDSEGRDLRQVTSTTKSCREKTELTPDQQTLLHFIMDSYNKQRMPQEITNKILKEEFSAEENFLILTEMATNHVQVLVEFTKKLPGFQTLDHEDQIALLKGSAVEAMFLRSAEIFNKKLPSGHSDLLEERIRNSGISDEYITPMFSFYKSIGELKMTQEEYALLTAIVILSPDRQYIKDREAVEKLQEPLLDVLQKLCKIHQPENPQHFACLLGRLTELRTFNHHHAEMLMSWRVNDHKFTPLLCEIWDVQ
Chain of Nuclear respiratory factor 1 (Homo sapiens) (Q16656 whole entry, looked up): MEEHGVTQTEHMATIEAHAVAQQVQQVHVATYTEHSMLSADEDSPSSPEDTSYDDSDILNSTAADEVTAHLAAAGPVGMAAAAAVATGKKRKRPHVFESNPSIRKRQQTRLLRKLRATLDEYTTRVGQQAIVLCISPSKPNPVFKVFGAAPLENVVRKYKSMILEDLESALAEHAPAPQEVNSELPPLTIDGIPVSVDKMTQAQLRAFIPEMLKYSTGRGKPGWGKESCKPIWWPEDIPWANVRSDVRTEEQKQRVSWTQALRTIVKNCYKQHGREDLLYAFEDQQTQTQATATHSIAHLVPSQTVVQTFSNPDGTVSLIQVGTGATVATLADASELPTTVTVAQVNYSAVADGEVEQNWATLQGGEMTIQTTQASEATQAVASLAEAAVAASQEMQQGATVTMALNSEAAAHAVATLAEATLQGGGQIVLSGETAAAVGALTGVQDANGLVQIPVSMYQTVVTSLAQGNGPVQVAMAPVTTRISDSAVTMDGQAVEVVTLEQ
Chain of Oxysterols receptor LXR-beta (Homo sapiens) (P55055 whole entry, looked up, the tested form may be a part): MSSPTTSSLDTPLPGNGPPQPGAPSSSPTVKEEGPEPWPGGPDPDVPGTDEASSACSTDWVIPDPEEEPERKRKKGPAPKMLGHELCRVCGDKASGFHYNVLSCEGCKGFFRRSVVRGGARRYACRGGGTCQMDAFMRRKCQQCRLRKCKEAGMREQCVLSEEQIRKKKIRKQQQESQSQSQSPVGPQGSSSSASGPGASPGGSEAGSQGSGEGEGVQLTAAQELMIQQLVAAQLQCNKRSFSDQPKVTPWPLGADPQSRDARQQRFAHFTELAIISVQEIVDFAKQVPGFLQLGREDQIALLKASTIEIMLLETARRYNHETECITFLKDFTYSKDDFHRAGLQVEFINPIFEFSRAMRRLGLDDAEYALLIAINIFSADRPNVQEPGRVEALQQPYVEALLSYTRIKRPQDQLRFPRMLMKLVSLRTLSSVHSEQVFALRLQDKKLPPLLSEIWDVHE
Chain of Cellular tumor antigen p53 (Homo sapiens) (P04637 whole entry, looked up): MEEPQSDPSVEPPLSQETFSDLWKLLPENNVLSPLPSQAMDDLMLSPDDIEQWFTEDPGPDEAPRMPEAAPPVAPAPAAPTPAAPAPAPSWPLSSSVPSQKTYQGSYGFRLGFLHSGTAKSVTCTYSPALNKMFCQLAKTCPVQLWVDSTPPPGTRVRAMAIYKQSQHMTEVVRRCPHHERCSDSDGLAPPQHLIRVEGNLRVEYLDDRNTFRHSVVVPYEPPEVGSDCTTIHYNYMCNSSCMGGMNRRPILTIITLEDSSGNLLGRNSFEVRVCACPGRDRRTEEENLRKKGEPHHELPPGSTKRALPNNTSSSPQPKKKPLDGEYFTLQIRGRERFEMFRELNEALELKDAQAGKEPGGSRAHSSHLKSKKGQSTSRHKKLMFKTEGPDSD
Chain of Hepatocyte nuclear factor 4-alpha (Homo sapiens) (P41235 whole entry, looked up): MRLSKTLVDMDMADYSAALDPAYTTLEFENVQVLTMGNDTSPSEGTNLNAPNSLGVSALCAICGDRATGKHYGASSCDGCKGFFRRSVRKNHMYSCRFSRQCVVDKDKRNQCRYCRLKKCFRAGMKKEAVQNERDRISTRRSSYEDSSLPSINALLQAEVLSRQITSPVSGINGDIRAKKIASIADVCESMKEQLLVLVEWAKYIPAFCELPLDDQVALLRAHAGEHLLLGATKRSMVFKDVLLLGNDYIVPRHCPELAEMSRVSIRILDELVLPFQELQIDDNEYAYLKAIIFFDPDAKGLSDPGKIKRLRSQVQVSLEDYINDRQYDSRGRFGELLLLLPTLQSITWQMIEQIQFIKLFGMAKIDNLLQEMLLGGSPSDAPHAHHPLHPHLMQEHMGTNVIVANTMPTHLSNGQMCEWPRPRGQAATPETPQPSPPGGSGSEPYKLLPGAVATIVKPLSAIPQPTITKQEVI
Chain of Nuclear receptor subfamily 4 group A member 2 (Homo sapiens) (P43354 whole entry, looked up, the tested form may be a part): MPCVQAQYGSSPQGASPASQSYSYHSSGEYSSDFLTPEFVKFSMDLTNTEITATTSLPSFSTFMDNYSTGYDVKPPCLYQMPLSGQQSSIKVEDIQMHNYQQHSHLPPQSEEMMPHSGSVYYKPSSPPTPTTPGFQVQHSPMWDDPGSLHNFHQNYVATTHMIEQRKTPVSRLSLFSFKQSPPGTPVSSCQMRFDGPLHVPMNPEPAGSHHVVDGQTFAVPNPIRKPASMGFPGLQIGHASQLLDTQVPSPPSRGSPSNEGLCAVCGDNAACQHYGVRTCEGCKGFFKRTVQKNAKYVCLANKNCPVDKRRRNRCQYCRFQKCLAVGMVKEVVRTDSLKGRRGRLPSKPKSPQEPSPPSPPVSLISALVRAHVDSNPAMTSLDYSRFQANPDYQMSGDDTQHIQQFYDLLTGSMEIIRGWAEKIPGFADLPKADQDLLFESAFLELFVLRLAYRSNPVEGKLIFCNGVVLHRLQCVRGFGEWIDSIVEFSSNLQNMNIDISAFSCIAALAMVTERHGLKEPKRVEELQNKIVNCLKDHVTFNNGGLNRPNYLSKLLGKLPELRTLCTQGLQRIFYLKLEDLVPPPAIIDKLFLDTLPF
Chain of Estrogen-related receptor gamma (Homo sapiens) (P62508 whole entry, looked up, the tested form may be a part): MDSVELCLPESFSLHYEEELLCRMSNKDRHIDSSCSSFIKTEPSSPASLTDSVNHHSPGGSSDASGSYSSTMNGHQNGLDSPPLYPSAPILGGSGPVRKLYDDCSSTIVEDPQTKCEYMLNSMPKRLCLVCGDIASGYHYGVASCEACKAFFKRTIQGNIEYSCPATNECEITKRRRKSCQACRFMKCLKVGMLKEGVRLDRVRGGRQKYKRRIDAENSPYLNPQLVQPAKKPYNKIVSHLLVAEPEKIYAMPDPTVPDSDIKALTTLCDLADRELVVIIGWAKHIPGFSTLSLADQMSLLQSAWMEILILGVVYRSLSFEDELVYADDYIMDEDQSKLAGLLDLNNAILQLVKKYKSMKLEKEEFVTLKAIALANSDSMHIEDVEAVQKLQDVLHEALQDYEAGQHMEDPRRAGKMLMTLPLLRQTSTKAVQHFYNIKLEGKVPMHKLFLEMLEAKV

What is called AC50 is the concentration giving half of the maximal activity seen. As to `O=S(=O)(O)C(F)(F)C(F)(F)C(F)(F)C(F)(F)C(F)(F)C(F)(F)F`, the call in assay [1], in assay [2], in assay [3], in assay [4], in assay [5] and in [6] was inactive. Besides, the outcome in [7], in assay [8], in assay [9], in assay [10], in assay [11] and in [13] was inactive. Also, the result in [14], in assay [15], in assay [16] and in assay [17] was inactive. In addition, the AC50 in assay [12] was 132 µM (active) [middle of 4 runs].

Consider `CN(C)CCO`, for which the molecule was called inactive in [18], in [3], in assay [19], in assay [4], in assay [5] and in assay [6]. The molecule was classed as inactive in assay [8], in assay [9], in assay [10], in assay [11], in [12] and in assay [13]. Also, the molecule was classed as inactive in assay [14], in assay [15], in assay [16] and in assay [20].

With `c1cc2ccc3cccc4ccc(c1)c2c34`, the molecule was called inactive in assay [3], in assay [19], in assay [4], in [5], in assay [6] and in assay [7]. Besides, the molecule was classed as inactive in [8], in assay [9], in assay [10], in assay [11], in assay [12] and in assay [13]. Further, the call in [14], in assay [16] and in assay [17] was inactive. For the same molecule, the AC50 in [15] was 5.47 µM (active).

As for `Nc1ccc(-c2ccc(N)cc2)cc1`, the call in [19], in [4], in [5], in assay [8], in [9] and in assay [10] was inactive. The result in assay [12], in assay [13], in [14], in assay [16] and in assay [20] was inactive. In addition, the AC50 in assay [15] was 3.97 µM (active).

`O=C(N[C@H]1CN2CCC1CC2)c1cc2ccoc2cn1`: the molecule was classed as inactive in assay [2], in assay [3], in assay [19], in [4], in [5] and in assay [7]. In addition, the molecule was called inactive in assay [8], in [9], in assay [10], in [11], in assay [12] and in assay [13]. In addition, the result in assay [14], in [15], in assay [16] and in assay [17] was inactive.

Regarding `Cc1ccccc1CO[C@@H]1C[C@@]2(C(C)C)CC[C@]1(C)O2`, the results for the concentration at half-maximal activity (AC50) in assay [2] and in assay [12] were 32 µM (active) and 2.86 µM (active), respectively. Moreover, the call in assay [3], in assay [4], in [5], in [6], in [8] and in [9] was inactive. Besides, the outcome in assay [10], in assay [11], in assay [13], in [15], in [16] and in assay [17] was inactive.

For the molecule `Nn1cnnc1`, the molecule was called inactive in assay [2], in assay [3], in assay [4], in assay [8], in assay [9] and in assay [10]. The molecule was classed as inactive in assay [11], in assay [12], in assay [13], in assay [14], in [15] and in assay [16]. The result in assay [20] was inactive.
